FBW7 activator: FBW7 E3 ligase activators, primary screen, biochemical, AlphaScreen, human | F-box/WD repeat-containing protein 7 (Homo sapiens), Q969H0 | AlphaScreen FBW7–phospho-cyclin E peptide binding, activator screen | normalized activity (activation), % at 26.1 µM | actives 0.13% (n = 650,000) | AID 1259310, 2017; in the data active = normalized activity above about 1.9%;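 note: purified mutant Fbw7 with reduced substrate affinity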
Target sequence (Q969H0 whole entry, looked up): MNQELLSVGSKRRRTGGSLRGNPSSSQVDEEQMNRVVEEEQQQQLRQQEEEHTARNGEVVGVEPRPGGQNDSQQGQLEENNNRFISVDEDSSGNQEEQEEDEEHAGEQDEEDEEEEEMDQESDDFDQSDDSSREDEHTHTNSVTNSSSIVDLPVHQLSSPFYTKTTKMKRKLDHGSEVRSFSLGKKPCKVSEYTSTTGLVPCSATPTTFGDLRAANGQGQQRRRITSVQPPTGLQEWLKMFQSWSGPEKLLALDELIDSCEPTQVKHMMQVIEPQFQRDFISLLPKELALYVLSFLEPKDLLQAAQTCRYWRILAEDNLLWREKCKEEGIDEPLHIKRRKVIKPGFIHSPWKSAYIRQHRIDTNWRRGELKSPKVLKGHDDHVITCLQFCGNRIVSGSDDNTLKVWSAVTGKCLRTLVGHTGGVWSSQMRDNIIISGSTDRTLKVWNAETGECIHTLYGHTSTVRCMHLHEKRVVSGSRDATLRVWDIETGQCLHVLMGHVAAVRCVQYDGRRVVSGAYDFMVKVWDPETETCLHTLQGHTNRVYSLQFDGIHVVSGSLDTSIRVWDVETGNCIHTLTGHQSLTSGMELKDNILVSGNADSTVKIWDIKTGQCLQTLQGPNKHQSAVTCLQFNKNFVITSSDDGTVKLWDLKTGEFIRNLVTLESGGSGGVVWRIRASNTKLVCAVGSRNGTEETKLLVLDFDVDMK
MITF inh: MITF inhibitors, primary screen, biochemical, AlphaScreen, human; inhibition, % at 2.6 µM; actives 0.91% (n = 650,000); AlphaScreen MITF homodimerization, bead proximity signal; in the data active = inhibition above about 50%;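 note: 0% = vehicle wells with protein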
TEAD-YAP inh: TEAD-YAP interaction inhibition, primary screen, TEAD-YAP interaction inhibitor project, luminescence, HEK-TIYL cells | inhibition, % at 9.12 µM | actives 1.4% (n = 640,000) | TEAD-Gal4/YAP UAS-luciferase luminescence | AID 1259422, 2018; in the data active = inhibition above about 32%;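 note: 0% = median of test compound wells and 100% = reference inhibitor wells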
GPR151 ag: activators of human GPR151, primary screen, cell-based, PathHunter beta-arrestin, luminescence; activation, % at 11.2 µM; actives 1% (n = 650,000); AID 1508602, 2020; G-protein coupled receptor 151 (Homo sapiens), Q8TDV0; PathHunter beta-arrestin GPR151 cells; in the data active = activation above about 4.9%;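 note: 0% = median of compound wells and 100% = cells with positive control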
The depositor's hits bear a star; nt = no result given. Most compounds without a hit are left out; they make up all but 3.4% or so of the library.

SMILES | FBW7 activator | MITF inh | TEAD-YAP inh | GPR151 ag
O=S(=O)(Cc1ccc(Cl)cc1)N1CCN(Cc2ccccc2)CC1 | 0.6 | -0.3 | -0.8 | 1.2
CC(=O)N1CCN(Cc2ccc3c(c2)CN(Cc2ccc(Cl)cc2)CCO3)CC1 | 0.1 | 6.3 | 47.2* | 0.5
CCC(C)NC(=O)CCc1c(C)nc2cc(-c3cccc(F)c3)nn2c1C (stereo not drawn) | 0.3 | 5.6 | 6.1 | 1.1
COc1ccc(C2Nc3ccccc3NC3=C2C(=O)NC3)cc1 (stereo not drawn) | 0.1 | 9.4 | -60.9 | -1.7
Cc1ccc(C)c(NC(=O)C2CC3c4ccccc4C2c2ccccc23)c1 (stereo not drawn) | 2.0* | 0.7 | 1.4 | -0.9
CC(=O)Nc1ccc(C(=O)OCC(=O)Nc2cc(C)cc(C)c2)cc1 | 0.0 | 9.1 | 4.1 | 1.5
CCN(CC)CCN1C(=O)c2cccc3c(Cl)ccc(c23)C1=O | -0.1 | 2.7 | 70.5* | 0.5
Cc1ccc(CC(=O)N2CC(=O)Nc3ccccc32)c(C)c1 | -0.2 | -11.7 | 34.2* | -1.3
Cc1ncc2c(NCCN(C)C)nc3ccccc3n12 | 0.1 | 10.7 | 45.7* | 0.8
CC(CNC(=S)NC(=O)c1ccco1)NC(=S)NC(=O)c1ccco1 (stereo not drawn) | -0.1 | 0.6 | 1.0 | -1.2
CCN1CCCC1CN1CC(O)=C(c2nc3ccccc3[nH]2)C1=N (stereo not drawn) | -0.2 | -5.2 | -9.6 | 1.9
CCC(C)c1ccccc1OCC(=O)Nc1ccc([N+](=O)[O-])cc1 (stereo not drawn) | -0.4 | 1.9 | -6.6 | 0.1
COc1cc(-c2nc3ccc(C(=O)NCCc4ccccc4)cc3nc2-c2cc(OC)c(OC)c(OC)c2)cc(OC)c1OC | 0.1 | 9.8 | 7.7 | 0.2
COc1ccc(NC(=O)/C(C#N)=C/c2ccccc2OC(C)C)cc1 | -0.1 | 1.6 | 51.2* | 2.6
CNC(=O)c1ccccc1Nc1cc(NC(=O)Cc2ccc3c(c2)OCO3)ncc1C(F)(F)F | 0.1 | 12.2 | 75.1* | -0.1
CCOC(=O)c1c(Cl)nc(Cl)c(Cl)c1Nc1cccc(C)c1 | -0.1 | -3.7 | 24.8 | 0.9
COc1ccc(-n2nc(C(=O)c3ccccc3)c(C(F)(F)F)cc2=O)cn1 | -0.1 | -2.0 | 49.1* | 1.8
Cc1cc(=O)nc2c3ccccc3n(CC(=O)Nc3ccc(F)cc3F)n12 | -0.2 | 1.4 | 2.0 | 1.5
COC(=O)COc1ccc(/C=C2/NC(=O)N(c3ccccc3)C2=O)cc1 | 0.1 | 5.2 | 0.5 | -1.7
O=C(Nc1ccc(-c2cn3c4c(nnc3n2)CCCC4)cc1)c1cccnc1 | 0.0 | -9.2 | -1.7 | -0.2
CC1CCN(Cc2cc(Br)c3cccnc3c2O)CC1 | -0.9 | 68.7* | 47.3* | -0.1
COc1ccc(CNc2ccc3ncc(-c4cccc(N(C)C)c4)n3n2)cc1 | 0.0 | 7.5 | 4.2 | 1.1
Cc1cc(NCc2cccc(C(F)(F)F)c2)nc(Nc2ccc(C(F)(F)F)cc2)n1 | 0.1 | -3.5 | 10.0 | 0.4
O=[N+]([O-])c1ccc2c(c1)C1C=CCC1C(c1ccc(S(=O)(=O)N3CCOCC3)cc1)N2 (stereo not drawn) | -0.1 | 4.8 | 41.6* | -0.5
O=C(NCc1cccs1)C1CC12CCN(C(=O)Cc1ccc(-c3ccccc3)cc1)CC2 (stereo not drawn) | 0.0 | 11.7 | 7.7 | 0.9
SMILES | FBW7 activator | MITF inh | TEAD-YAP inh | GPR151 ag
Cc1cc2oc(=O)cc(C)c2cc1N | -0.2 | -6.3 | 4.6 | 0.9
O=C1NC2(CCN(S(=O)(=O)c3cccs3)CC2)Oc2ccccc21 | 2.0* | 12.1 | 15.6 | -1.3
CCCSCc1ccc2oc(C(=O)O)cc2c1 | -0.1 | 8.3 | 4.3 | -1.7
Nc1nc(Nc2ccc3ncccc3c2)nc2c1ncn2-c1ccccc1 | 51.9* | -10.3 | 32.6* | 1.0
Cc1ccc(N2C(=O)c3cccc4c(Cl)ccc(c34)C2=O)cc1 | -0.1 | -1.6 | 1.8 | 0.4
CCNc1cc(C)nc(Nc2ccc(NC(=O)c3cc(OC)c(OC)c(OC)c3)cc2)n1 | 0.0 | 11.9 | 76.5* | -0.7
Oc1ccc(/C=N/Nc2ccc(Cl)nn2)c(O)c1O | -0.6 | 103.5* | 5.2 | -1.1
COc1ccc(C(=O)Nc2cc(C)c(C)s2)cc1 | -0.1 | -9.4 | 33.6* | -6.0
c1ccc(-n2nnnc2NCC2CCCCC2)cc1 | -0.1 | -5.0 | 2.6 | 2.0
COc1ccc(-c2cc3nc(C)c(CCC(=O)NN4CCOCC4)c(C)n3n2)c(OC)c1 | -0.2 | 11.7 | 5.1 | 0.2
Cc1ccc(-c2cnc(SCC(=O)N3CCCC3)n2C)cc1 | -0.1 | -17.2 | 57.9* | -1.2
CC(C)OCCCNC(=O)CN1C(=O)CCSc2ccccc21 | 0.0 | 1.0 | -0.9 | 2.3
CCc1c(C)sc2ncn(C3CCN(C(=O)C4CCCC(OC)C4)CC3)c(=O)c12 (stereo not drawn) | 0.2 | 5.5 | 41.8* | 0.0
COc1cccc(-c2cc3nc4c(c(NCc5cccnc5)n3n2)CCC4)c1 | -0.1 | -0.8 | 42.2* | -0.6
CC(C)(C)c1cc(/C=C(\C#N)C(N)=S)cc(C(C)(C)C)c1O | -0.1 | -2.4 | 47.4* | 2.6
O=c1ccn(C2OC(COc3ccc([N+](=O)[O-])cc3)C(O)C2O)c(=O)[nH]1 (stereo not drawn) | -0.1 | 6.7 | 1.1 | 0.4
CC(=O)c1ccc(NC(=O)C(C)N(C)CC(=O)Nc2ccccc2Br)cc1 (stereo not drawn) | -0.1 | 4.1 | 9.6 | -1.6
c1cc(-n2cnc3c(NC4CC4)nc(N4CCC(N5CCOCC5)CC4)nc32)cs1 | -0.1 | 10.2 | 45.8* | -1.0
COc1cc(C(=O)N2CCN(Cc3ccc(C)cc3)CC2)cc(OC)c1OC | 0.0 | 48.0 | 7.3 | 0.2
NCCCC[C@@H]1NC(=O)[C@H]2CN(C(=O)NCc3ccccc3)CCN2C1=O | 0.1 | -11.7 | -0.7 | -0.4
CNc1nc(-c2ccc3c(c2)CCN3C(C)=O)c(C)s1 | 0.8 | 21.7 | -46.6 | 1.0
CCN1C(=O)/C(=C/c2cc3c(cc2[N+](=O)[O-])OCO3)C(=O)NC1=S | -0.3 | 74.4* | 3.2 | 2.2
Nc1nccc(-c2ccc3nc(C4COc5ccc(C(=O)NCCc6cccs6)cc5C4)[nH]c3c2)n1 (stereo not drawn) | 23.8* | -8.5 | 20.5 | -1.4
CCN(CC)S(=O)(=O)c1ccc(N/N=C/c2ccccc2[N+](=O)[O-])nc1 | -0.1 | 0.6 | -2.3 | 1.0
OCCNc1nc(Nc2ccc(N3CCOCC3)cc2)nc2c1ncn2-c1ccsc1 | -0.2 | 1.9 | 60.3* | 0.1
NC(CO)C(=O)NNCc1ccc(O)c(O)c1O (stereo not drawn) | -0.1 | 88.2* | -6.3 | 2.1
CCCCOC(=O)c1cccc(NC(=O)COc2ccc(Cl)cc2Cl)c1 | 0.1 | -4.1 | 57.4* | 1.0
